High-throughput results (PubChem)
In the library only some 19% were active in any assay of this set; here they are far more common.
HT1080-NT tox: qHTS for induction of synthetic lethality in tumor cells producing 2HG: qHTS for the HT-1080-NT fibrosarcoma cell line. HT-1080-NT fibrosarcoma viability, CellTiter-Glo ATP luminescence, 48 h. Potency, µM (highest dose often 46.1 µM), for inactives: at the highest dose activity, negative = less viability, most hits filed as cytotoxic. hit rate 1.6% among 360,000;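 further: NT is the 2HG producing partner of a matched IDH1 knockdown line; potency means the concentration at half of the fitted maximal effect; 0% = DMSO-treated cells and -100% = media-only wells without cells; nearly all actives have a fitted effect of over 55% in size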
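Toxicity toward the 2HG-producing NT line was scored as %Activity, normalised to DMSO and no-cell wells, from CellTiter-Glo luminescence after 48 hours' treatment.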
DT40 TDP1 CPT: qHTS for Inhibitors of human tyrosyl-DNA phosphodiesterase 1 (TDP1): qHTS in cells in presence of CPT; chicken DT40 Tdp1-/-;hTDP1 cells + 20 nM CPT, ATP luminescence, 48 h; AID 686979, 2013; Potency, µM (series often up to 46.2 µM), for the others: at the top dose activity change, negative = growth inhibition, most hits filed as inhibitors; hit rate 12% among 420,000; further: potency means the concentration at half of the fitted maximal effect; nearly all actives have a fitted effect of over 55% in size
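Chicken DT40 Tdp1-/- cells complemented with human TDP1, 400 cells/well, exposed to compounds plus 20 nM camptothecin for at least 48 h at 37 C; viability read as ATP content by CellTiter-Glo luminescence.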
IL1B secr inh: qHTS for Inhibitors of Inflammasome Signaling: IL-1-beta AlphaLISA Primary Screen; activity change, % at 57.5 µM; THP-1 LPS/ATP IL-1B secretion, AlphaLISA, 16 h; hits give low values; hit rate 4.7% among 360,000; AID 743279, 2014; in the data active means activity change below about -50%; inconclusive means mostly about -30% to -49%
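Secreted IL-1B measured by AlphaLISA bead assay after 16 h compound exposure of THP-1 cells; compounds (final up to 57.5 uM) added 1 h before LPS (250 ng/mL) and ATP (1.25 mM) stimulation; lower signal means less secretion.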
HT1080 IDH1KD tx: qHTS for induction of synthetic lethality in tumor cells producing 2HG: qHTS for the HT-1080-IDH1KD cell line | HT-1080 IDH1 knockdown viability, ATP luminescence, 48 h | Potency, µM (doses to about 46.1 µM), inactives show at the highest dose activity, negative = toxicity, usual class: cytotoxic | hit rate 2% among 360,000 | AID 686971, 2013;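 further: potency means the concentration at half of the fitted maximal effect; 0% = DMSO wells and -100% = cell-free medium wells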
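IDH1KD HT-1080 cells, 750/well, RPMI + 5% FBS; compound pinned after 2 h settling; 48 h, 37 °C; CellTiter-Glo luminescence; % activity normalised to DMSO and no-cell wells; curves fitted, classed by r2 and efficacy.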
TDP1 cell noCPT: qHTS for Inhibitors of human tyrosyl-DNA phosphodiesterase 1 (TDP1): qHTS in cells in absence of CPT; hit rate 15% among 420,000; DT40 Tdp1-/- hTDP1 cells, no CPT, ATP luminescence, 48 h; Potency, µM (titrated, usually from 46.2 µM), for inactives: top-dose activity change, negative = growth inhibition, usual class: inhibitors; further: potency means the concentration at half of the fitted maximal effect; nearly all actives have a fitted effect of over 55% in size
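Luminescent ATP content (CellTiter-Glo) served as the growth readout. Knockout chicken DT40 cells expressing human TDP1 were exposed to compounds without camptothecin for a minimum 48 hr at 37 °C.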
* hit, by the source's call; ? = inconclusive; · = no result given. Unless noted, the call rests on the fitted dose curve; in most records, active means well fitted curve in the direction sought with a large enough effect; inconclusive means small, poorly fitted or top-dose-only effect, or another doubt; inactive means no such curve, though single readings can be large; an effect the other way counts as inactive or inconclusive. Unless noted, on the % scale 0 is the no-effect control and ±100 the full control effect.

SMILES	HT1080-NT tox	DT40 TDP1 CPT	IL1B secr inh	HT1080 IDH1KD tx	TDP1 cell noCPT
C=CCn1c(O)c(N=NC(=S)Nc2cccc(OC)c2)c2ccccc21	-15.4%	3.26µM*	19.9	-26.1%	2.91µM*
COCC(=O)N(Cc1cc2ccccc2[nH]c1=O)c1ccccc1OC	9.3%	2.5%	15.0	11.7%	-14.0%
COc1ccccc1N(C)S(=O)(=O)c1ccc(Cl)c(C(=O)NCC2(N(C)C)CCCCC2)c1	-12.8%	?	?	-11.0%	8.2µM*
COc1ccccc1NC(=O)c1sc2nc(C)c(C(=O)Nc3ccc(C)cc3C)c(-c3cccs3)c2c1N	·	-2.1%	·	·	-6.6%
COCCCNC(=O)/C(C#N)=C/c1c(N2CCN(c3ccccc3)CC2)nc2c(C)cccn2c1=O	-3.3%	?	-6.6	-9.7%	16.4µM*
O=C(NCc1cccnc1)c1cc(C(=O)NCc2cccnc2)cc([N+](=O)[O-])c1	7.7%	-2.7%	-18.9	-2.2%	5.4%
COc1ccc(Nc2nc(-c3cccs3)nc3ccccc23)cc1	?	?	-2.9	?	23.1µM*
CCOC(=O)c1sc(Nc2ccc(C)cc2C)nc1C	-12.0%	?	-17.1	-5.3%	15.8µM*
c1ccc(CNc2nc(-c3cccs3)nc3ccccc23)cc1	?	?	·	18.4µM*	?
CCN(CC)CCOc1ccc(-c2nc3cc(Cl)ccc3s2)cc1	·	4.73µM*	·	·	4.73µM*
COc1ccc(CNC(=O)c2cnc(N3CCCC3)nc2C)c(OC)c1	·	4.5%	·	·	-4.8%
COc1ccccc1N(Cc1cc2cccc(C)c2[nH]c1=O)C(=O)c1cccc(Cl)c1	·	13µM*	·	·	20.6µM*
O=C(NCCc1ccccc1Cl)c1ccc2nc3ccccc3c(=O)n2c1	3.8%	14.6µM*	-18.7	0.8%	?
COc1ccccc1N1CCN(/N=C/c2cc(Br)ccc2F)CC1	11.7%	?	-6.5	4.9%	?
COc1ccc(CNC(=O)Nc2ccc3c(c2)N(C)C(=O)CS3)cc1	-3.3%	?	0.1	5.0%	?
Cc1occc1C(=O)N/N=C/C1=C(N2CCOCC2)C(=C/c2ccc(Cl)cc2Cl)/CC1	8.5%	5.8µM*	-6.5	-1.2%	7.31µM*
Cc1c(CCC(=O)O)c(=O)oc2cc(OCc3ccccc3F)ccc12	-15.0%	12.1%	31.2	-14.1%	10.4%
CCCCSc1oc(-c2ccco2)nc1S(=O)(=O)c1ccccc1	-0.8%	?	?	-11.1%	?
CC(=NO)C1CCC2C3CCC4CC(=NO)CCC4(C)C3C(C)(O)CC12C (configuration not stated)	8.6%	?	23.9	16.1%	14.6µM*
O=C(NCCc1ccc(F)cc1)C(=O)NCC(c1cccs1)S(=O)(=O)c1cccs1 (configuration not stated)	·	?	·	·	25.9µM*
Cc1noc(C)c1COc1ccc(C(=O)OCC(=O)NCc2ccccc2Cl)cc1	-28.0%	?	-8.1	-28.6%	29.1µM*
NC(=S)NN=C1CSSC1	?	7.31µM*	-100.0*	?	3.66µM*
Cn1cccc1CN1CCC[C@]2(N[C@H](c3ccc(C(F)(F)F)cc3)[C@@H]3C(=O)N(Cc4ccccc4)C(=O)[C@@H]32)C1=O	-13.2%	-14.8%	?	-5.7%	-21.9%
CCC(=O)N1CCc2cc(S(=O)(=O)CCC(=O)N3CCCC(C)C3)ccc21 (configuration not stated)	5.3%	-7.4%	-6.4	0.9%	-23.5%
CC(=O)Oc1ccccc1Cn1c(C)c(C(=O)NCc2ccc(F)cc2)sc1=O	-8.4%	?	-18.0	-17.2%	?
SMILES	HT1080-NT tox	DT40 TDP1 CPT	IL1B secr inh	HT1080 IDH1KD tx	TDP1 cell noCPT
COc1cc2c(cc1OC)C(COc1ccc3c(C)cc(=O)oc3c1)N(C(=O)c1cccc(C)c1)CC2 (configuration not stated)	·	?	·	·	6.51µM*
CCOc1ccc(C(=O)NNC(=O)CCNC(=O)c2ccco2)cc1OC	0.7%	9.0%	3.5	5.3%	-2.1%
COc1ccc(CCNC(=O)CCCCCNc2nc(=S)[nH]c3ccccc23)cc1OC	-3.2%	?	-8.6	-5.0%	18.4µM*
O=C1/C(=C/c2cccnc2)CC/C1=C\c1cccnc1	-21.2%	?	-87.2*	-9.3%	?
C#CCN(C[C@@H]1[C@@H](OC(=O)NCc2ccccc2)[C@@H](OC(=O)NCc2ccccc2)Cn2c(=O)n(CCCCCC)c(=O)n21)S(=O)(=O)c1ccc(C)cc1	-6.9%	?	-5.0	-0.4%	?
Cc1ccc(NC(=S)N/N=C/c2c(C)[nH]c3ccccc23)cc1	?	?	-0.7	?	29.1µM*
CCN(c1ccccc1)S(=O)(=O)c1ccc(NC(=O)c2nc(SC(C)C)ncc2Cl)cc1	·	20.6µM*	·	·	18.4µM*
CCOC(=O)C1(Cc2ccc(OC)cc2)CCN(C(=O)CCc2cccnc2)CC1	-2.6%	0.0%	-21.4	-0.6%	?
Cc1ccc2c(c1)N(C(=O)CCC(=O)N1CCN(c3ccccc3)CC1)CCO2	-2.5%	?	7.3	11.6%	?
CC(C)(C)c1cc(N2CCOCC2)n2ncc(-c3ccc(Cl)cc3)c2n1	?	?	-0.7	5.1%	13µM*
O=C(Nc1ccc(Cl)cn1)c1cccc2c(Br)cccc12	?	?	57.9	?	14.6µM*
O=C(Cn1c(NCCO)nc2ccccc21)N1CCN(Cc2ccccc2)CC1	-9.9%	3.5%	-15.2	3.4%	-17.9%
COc1cc(=O)n2c(c1C(=O)NC(C)c1ccco1)CCN(C(=O)c1ccccc1SC)CC2 (configuration not stated)	·	-10.6%	·	·	-8.2%
O=C(N/N=C/c1ccccc1)C(O)c1ccccc1 (configuration not stated)	-8.1%	-9.6%	14.2	-12.4%	10.0%
NS(=O)(=O)c1ccc(NC(=O)c2cccc3cc4ccccc4nc23)cc1	4.1%	5.8µM*	?	?	5.17µM*
O=S(=O)(NCC(c1cccs1)S(=O)(=O)c1ccccc1)c1ccc(F)cc1 (configuration not stated)	·	1.64µM*	·	·	2.31µM*
CC1=C(C(=O)Nc2cccc(C(=O)NC3CCCCC3C)c2)SCCO1 (configuration not stated)	19.0%	16.4µM*	-0.5	-1.4%	?
CCCc1[nH]n(-c2ccc(F)cc2)c(=O)c1C=Nc1cccc(F)c1	7.31µM*	6.51µM*	26.1	14.6µM*	6.51µM*
O=[N+]([O-])c1ccccc1Nc1c2ccccc2nc2ccccc12	-27.2%	20.6µM*	7.4	?	?
O=C(Nc1cccc(OC(F)(F)F)c1)C1Cc2c(-c3ccc(Cl)cc3)ccnc2O1 (configuration not stated)	?	?	-24.8	?	?
CC(=O)Oc1ccc2nc(-c3ccc(Br)o3)oc(=O)c2c1	3.1%	-12.5%	8.0	-8.6%	-7.2%
